Holding throughout (type): functional
Experiment [1] deals with Solute carrier family 2, facilitated glucose transporter member 1 (Homo sapiens) (UniProt P11166). As to the kind of experiment: ST_JUDE_LEISH: Cytotoxicity at 2uM final concentration against transgenic Leishmania Mexicana promastigotes LmGLUT1 that are glucose transport deficient and complemented with the human glucose transporter GLUT1. Activity is measured by DNA content using SYBR green in vitro.

Experiment [2] deals with Hexose transporter 1 (Plasmodium falciparum) (UniProt O97467). As to the kind of experiment: ST_JUDE_LEISH: Cytotoxicity at 2uM final concentration against transgenic Leishmania Mexicana promastigotes LmPfHT that are glucose transport deficient and complemented with the Plasmodium falciparum hexose transporter. Activity is measured by DNA content using SYBR green in vitro.

Experiment [3] concerns the target Glucose transporter (Leishmania mexicana) (UniProt O61059). The experiment in a line: ST_JUDE_LEISH: Cytotoxicity at 2uM final concentration against transgenic Leishmania Mexicana promastigotes LmGT2 that are glucose transport deficient and complemented with the L. Mexicana glucose transporter 2. Activity is measured by DNA content using SYBR green in vitro.

Here are results for 36 compounds from ChEMBL document CHEMBL3433997, “St. Jude Leishmania screening dataset” (2016).

Solute carrier family 2, facilitated glucose transporter member 1 (Homo sapiens), sequence (P11166 whole entry): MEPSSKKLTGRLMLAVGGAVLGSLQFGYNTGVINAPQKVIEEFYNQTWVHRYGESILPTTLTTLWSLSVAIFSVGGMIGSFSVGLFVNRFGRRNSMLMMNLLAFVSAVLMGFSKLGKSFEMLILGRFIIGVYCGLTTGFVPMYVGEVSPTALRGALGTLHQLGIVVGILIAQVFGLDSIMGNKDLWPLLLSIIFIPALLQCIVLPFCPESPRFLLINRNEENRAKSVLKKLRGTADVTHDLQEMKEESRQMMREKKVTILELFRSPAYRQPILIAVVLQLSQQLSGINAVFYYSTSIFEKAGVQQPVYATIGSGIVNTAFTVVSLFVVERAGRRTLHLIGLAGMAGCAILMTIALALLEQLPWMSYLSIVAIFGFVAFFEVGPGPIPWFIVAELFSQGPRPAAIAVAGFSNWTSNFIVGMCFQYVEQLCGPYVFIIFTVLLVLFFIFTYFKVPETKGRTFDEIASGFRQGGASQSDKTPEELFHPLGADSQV

Regarding `Cc1cccc2nc(-c3cccc(-c4cccc(NC(=O)c5ccc(C(N)=O)cc5)c4)c3)[nH]c12`, the inhibition in experiment [1] came to 0.33%; in experiment [2], 1.11%; in experiment [3], 1.3%.
The matching figures for `O=C(Nc1ccnc2ccccc12)NC1CCN(CCc2ccccc2)CC1`: 12.1%, 10.9% and 7.91%.
The matching figures for `COCCNCc1cccc(-c2ccc3c(Nc4ccc(F)cc4Cl)ccnc3c2)c1`: -1.97%, 2.48% and 0.78%.
For `Nc1ncc(-c2ccc(Cl)c(Cl)c2)c(N)n1`, the inhibition in experiment [1] is 0.86%; in experiment [2] it was 1.64%; in experiment [3] it was 0.31%.
The matching figures for `CCCN(CCC)c1nn2c(=O)c(C(=O)N3CCN(Cc4ccccc4)CC3)cnc2s1`: 1.4%, 1.87% and 2.14%.
In the case of `COc1cc(Cc2cnc(N)nc2N)cc(OCCCCCCN2C(=O)c3ccccc3C2=O)c1OC`, the inhibition in experiment [1] worked out at 7.29%; in experiment [2], 4.53%; in experiment [3], 5.48%.
The matching figures for `Cc1ccc2ccncc2c1N`: 7.9%, 3.24% and 6.36%.
The matching figures for `O=C(Nc1ccccc1)NC1CCN(CCC2(c3ccc(Cl)c(Cl)c3)COCN(C(=O)c3ccccc3)C2)C1` (stereo not drawn): 4.31%, 4.43% and 4.63%.
Turning to `Nc1cc(C(F)(F)F)ccc1Cl`, the inhibition in experiment [1] is -1.56%; in experiment [2] it was -2.13%; in experiment [3], -2.26%.
Turning to `COc1ccc(C(=O)CCC(=O)N(CCSC(C)(C)C)Cc2ccc(-c3ccc(CNCCc4ccc(S(C)(=O)=O)cc4)cn3)cc2)cc1F`, the inhibition in experiment [1] came out at 10.4%; in experiment [2], 9.03%; in experiment [3], 7.07%.
The matching figures for `O=C(c1cccc(-c2ccc(-c3nc4cc(F)ccc4[nH]3)s2)c1)N1CCCCC1CN1CCC(O)C1` (stereo not drawn): 2.59%, 1.6% and 1.75%.
The matching figures for `CO/C(=C\C=C/c1cc2cc(Cl)c(Cl)cc2[nH]1)C(=O)NC1CC(C)(C)N(C)C(C)(C)C1`: 7.24%, 5.6% and 5.19%.
The matching figures for `COc1ccc2nccc([C@@H](O)CN3CCC(NCc4cc5oc(=O)[nH]c5cc4Cl)CC3)c2c1`: -1.1%, -1.56% and -0.82%.
On to `Cc1cc2ncn(-c3nccc(NCc4ccc(F)c(C)c4)n3)c2cc1C`, for which the results for the inhibition in experiment [1], in experiment [2] and in experiment [3] were 4%, 4.86% and 2.52%, respectively.
Take `CC(C)Sc1nc2c(c(=O)n1CCc1ccccc1)C1(CCCCC1)Cc1ccccc1-2`: the figures for the inhibition in experiment [1], in experiment [2] and in experiment [3] were -1.26%, -1.14% and -0.83%, respectively.
The matching figures for `CN(Cc1cnc2nc(N)nc(N)c2n1)c1ccc(C(=O)N[C@H](CCC(=O)OC(C)(C)C)C(=O)N[C@@H](CCC(=O)OC(C)(C)C)C(=O)OC(C)(C)C)cc1`: 2.25%, 1.59% and 3.05%.
The matching figures for `O=C(/C=C/c1ccc(C(F)(F)F)cc1)NCCCCCN1CCN(C(=O)Nc2ccc(Cl)c(Cl)c2)CC1`: 0.91%, 2.31% and -0.42%.
The matching figures for `CC(C)(C)c1nn(-c2ccc(Cl)cc2)c2[nH]c(=O)c(CNC3CCCC3)cc12`: 7.6%, 6.85% and 8.31%.
Consider `CCOC(=O)C1=C(C)NC(C)=C(C(=O)OCC)C1(C(=O)OCc1ccccc1)c1cccc(C(F)(F)F)c1`, for which the inhibition in experiment [1] came to 2.88%; in experiment [2], 3.39%; in experiment [3], 4.11%.
With `CC(C)CC(NC(=O)c1cc2ccccc2s1)C(=O)N1CCCCCC1c1ccc(C(C)(C)C)cc1` (stereo not drawn), the inhibition in experiment [1] was -2.77%; in experiment [2], -0.83%; in experiment [3] it was -0.81%.
The matching figures for `NCC(=O)NC12CC3CC(CC(C3)C1)C2`: 1.01%, 2.25% and 1.66%.
For `Nc1cc2c(C3CCN(CC4CCN(C(=O)/C=C/c5ccc(Cl)c(Cl)c5)CC4)CC3)c[nH]c2cn1`, the inhibition was 1.83% in experiment [1], 0.67% in experiment [2] and -0.09% in experiment [3].
The matching figures for `CN(C)CCN(C)Cc1ccc(-c2ccc(NC(=O)c3ccc(Cl)cc3)cc2)cc1`: 21.2%, 11.3% and 7.17%.
The matching figures for `CC1CCN(c2nc(C(=O)NCCc3ccc(Cl)c(Cl)c3)c(C(C)C)s2)CC1`: 0.93%, 0.99% and 2.67%.
The matching figures for `O=c1cc(NCCCNCc2ccc(Cl)c(Cl)c2)[nH]c2ccc(C(F)(F)F)cc12`: 2.13%, 1.67% and 2.08%.
Turning to `Cc1ccc(NC(=O)Nc2ccc(Br)cc2)cc1OCCN(C)C`, the inhibition was determined as 5.98% in experiment [1], 3.65% in experiment [2] and 2.82% in experiment [3].
For the compound `COc1cc(NC2=NS(=O)(=O)c3cc(Cl)ccc3N2C)cc(OC)c1OC`, the inhibition in experiment [1] turned out to be 6.86%; in experiment [2] it was 6.41%; in experiment [3], 7.53%.
The matching figures for `FC(F)(F)c1ccc2[nH]c(-c3cccc(-c4ccc(CNCc5ccccc5)cc4)c3)nc2c1`: -0.08%, -1.13% and -0.47%.
Consider `COc1nc2c(CCN3CCC(NCc4ccc5c(n4)NC(=O)CO5)CC3)c(Cl)cnc2cc1F`, for which the figures for the inhibition in experiment [1], in experiment [2] and in experiment [3] were 7.62%, 8.51% and 7.05%, respectively.
The matching figures for `Oc1ccc(CCNCCCCCCNCCc2ccc(Cl)cc2)c(Cl)c1O`: -2.47%, -4.06% and -1.17%.
As to `COc1ccccc1-c1cccc(CNC2CCN(CC3Cn4c(=O)ccc5ccc(F)c3c54)CC2)c1` (stereo not drawn), the inhibition was 15% in experiment [1], 31.3% in experiment [2] and 54.7% in experiment [3].
The matching figures for `COc1ccc2nccc(NC(=O)N3CCC(NCCOc4cc(F)cc(F)c4)CC3)c2n1`: 8.02%, 12.1% and -0.77%.
The matching figures for `COc1ccccc1C(=O)N1CCN(Cc2cccs2)CC1`: 7.76%, 7.28% and 9.06%.
In the case of `COc1cccc(CNc2noc(-c3c(-c4ccccc4)noc3C)n2)c1OC`, the inhibition in experiment [1] stood at 3.64%; in experiment [2], 3.83%; in experiment [3], 2.76%.
The matching figures for `O=C(Nc1ccc2[nH]c(-c3ccccc3)nc2c1)c1cc(-c2ccc3c(c2)OCCO3)n[nH]1`: 12.2%, 11.6% and 11.4%.
Consider `CC(=O)Nc1ccc(CN2CCC(NC(=O)c3ccc(-c4cccc(OC(C)C)c4)s3)CC2)cc1`, for which the inhibition in experiment [1] was 6.04%; in experiment [2] it was 2.62%; in experiment [3] it was 7.43%.

What is called inhibition is the relative decrease from the control value, in per cent.
